D1 antagonist = Antagonist of Human D 1 Dopamine Receptor: qHTS. D(1A) dopamine receptor (Homo sapiens), P21728. hit rate 3.2% among 360,000. HEK293 TREx D1 cells, calcium flux, dopamine EC80; active compounds read low. activity change, negative = inhibition, % at 10 µM; in the data active = activity change below about -30%
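Kinetic fluorescence of a calcium dye serves as the read-out. D1-expressing Hek293 Trex cells, induced overnight at 30 C, are exposed to compound for 180 s before an EC80 dopamine addition, then read 180 s further.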
D1 ag = Allosteric Agonists of the Human D1 Dopamine Receptor: qHTS; HEK293 T-REx D1 cells, calcium flux, agonist mode; activation, % at 2 µM; hit rate 1% among 360,000; AID 504660, 2011; in the data active = activation above about 30%
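Tetracycline-induced HEK293 TREx D1 cells, force-coupled to calcium signalling, were dye-loaded with a no-wash calcium kit. Compound was pin-added after a 10 s baseline. Fluorescence was read kinetically at 1 cycle/s for 180 s, with calcium rises flagged as agonism.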
DRD3 antagonist = qHTS of D3 Dopamine Receptor Antagonist: qHTS. D(3) dopamine receptor (Homo sapiens), P35462. D3R cells, DiscoveRx beta-arrestin luminescence, antagonist mode; active compounds read low. max response, negative = inhibition, %. hit rate 2.5% among 360,000. AID 652054, 2013; in the data active = max response below about -50%; inconclusive = no clear call, values can overlap the other calls
Target sequence (P35462 whole entry, looked up): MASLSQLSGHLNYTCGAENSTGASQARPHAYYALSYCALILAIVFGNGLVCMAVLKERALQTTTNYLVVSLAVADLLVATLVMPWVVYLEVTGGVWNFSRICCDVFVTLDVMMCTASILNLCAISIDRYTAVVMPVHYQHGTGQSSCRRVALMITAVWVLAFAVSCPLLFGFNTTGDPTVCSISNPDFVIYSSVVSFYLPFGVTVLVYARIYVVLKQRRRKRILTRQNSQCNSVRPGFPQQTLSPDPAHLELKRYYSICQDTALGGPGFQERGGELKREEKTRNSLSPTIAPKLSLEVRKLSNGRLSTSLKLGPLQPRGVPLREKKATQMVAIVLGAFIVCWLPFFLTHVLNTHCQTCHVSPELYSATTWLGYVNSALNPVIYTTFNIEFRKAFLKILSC
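Cells plated overnight at 1500 cells/well, then exposed to library compounds with dopamine controls for 90 minutes at 37 degrees C. DiscoveRx reagent added for 30–60 minutes at room temperature; luminescence read, quantitative HTS format.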
DRD3 agonist = qHTS of D3 Dopamine Receptor Agonist: qHTS; D3R DiscoveRx beta-arrestin cells, luminescence, 90 min; hit rate 0.58% among 410,000; D(3) dopamine receptor (Homo sapiens), P35462; AID 652048, 2013; max activation, %; in the data active = max activation above about 30%
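Agonist-mode cell screen: cells plated at 1500/well and incubated overnight at 37 °C, then exposed to library compounds for 90 min at 37 °C. Detection reagent was added for 30–60 min at room temperature, and luminescence was read.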
D1 potentiator = Potentiators of Human D1 Dopamine Receptor: qHTS. potentiation, % at 10 µM. HEK293 TREx D1 cells, calcium flux, dopamine EC20 potentiation. hit rate 0.036% among 360,000. D(1A) dopamine receptor (Homo sapiens), P21728; in the data active = potentiation above about 30%
A number is an active result; – = inactive; ? = inconclusive; · = not tested or not shown; ! = repeats disagree. In the library only some 6% were active in any assay of this set; here they are far more common.

SMILES | D1 antagonist | D1 ag | DRD3 antagonist | DRD3 agonist | D1 potentiator
CCc1ccc(NC(=O)C2CCN(S(=O)(=O)c3c(C)noc3C)CC2)cc1 | – | – | – | – | –
Cc1nnc(NC(=O)CSc2nccn2-c2cccc(Cl)c2)s1 | – | – | · | – | –
O=C(NCc1ccccc1)C1=C[C@H](c2coc3ccccc3c2=O)C[C@H](OCc2ccc(CO)cc2)O1 | – | – | – | – | –
CN(C)CCCCOc1ccccc1F | · | – | – | – | –
Cc1ccc(-c2nc3c(C)cc(Br)cn3c2Cc2cccc(F)c2)cc1 | · | · | -57 | – | ·
COc1ccc(OC)c(NC(=O)CCc2c(C)nc3c(c(C)nn3C(C)(C)C)c2C)c1 | -42 | – | · | – | –
COCCNC(=O)Cn1cnc2c(cnn2-c2ccc(OC)cc2)c1=O | – | – | – | – | –
CCOC(=O)c1ccc(NC(=O)CN2C(=O)COc3ccc(Cl)cc32)cc1 | – | – | · | – | –
CC(C)NS(=O)(=O)c1ccc(N2C(=O)c3ccccc3C2=O)cc1 | -33 | – | – | – | –
CCOC(=O)c1cc(OC(=O)c2cccc(F)c2)n(-c2ccccc2)n1 | – | – | · | – | –
O=C1CCCN2N=C(SCC(=O)Nc3ccc(Cl)cc3)SC2=N1 | – | – | – | – | –
O=C(COC(=O)C1(c2ccccc2F)CCCC1)NCc1ccc2c(c1)OCO2 | – | – | – | – | –
COc1cc(/C=C/C(=O)O)cc2c1OCCO2 | – | – | – | – | –
Cc1nnc(N2CCN(Cc3ccccc3)CC2)[nH]c1=O | – | – | -53.5 | – | –
COC(=O)CCCC(=O)N1CCCC(CCC(=O)NCc2ccc(F)c(F)c2)C1 (centres undefined) | -43.9 | – | – | – | –
Cc1nc2c(c(C)nn2-c2ccccc2)c(C)c1CCC(=O)Nc1ccc(F)cc1 | – | – | · | 44 | –
COc1ccccc1C(=O)NCCC(=O)N1CCN(S(=O)(=O)c2ccccc2C(F)(F)F)CC1 | – | – | – | – | –
O=C(CCC(=O)N1CCOc2ccc(Cl)cc21)NCc1ccccc1 | – | – | ? | – | –
O=C(NCCN1CCC(n2c(=O)[nH]c3ccccc32)CC1)c1ccc(C(F)(F)F)cc1C(F)(F)F | · | · | -92 | – | ·
O=C(CSc1nnc(-c2ccco2)n1CC1CCCO1)c1ccc(F)cc1 (centres undefined) | – | – | -67 | – | –
Cc1cccc(C)c1NC(=O)CN(C)C(=O)CSCc1c(C)noc1C | – | – | – | – | –
CCN(CC)CCN(Cc1cc2cc3c(cc2[nH]c1=O)OCO3)C(=S)NC | – | – | – | – | –
Cc1cc(C(=O)N2CCN(C(c3ccccc3)c3ccccc3)CC2)no1 | – | – | – | – | –
Cc1ccc[n+](C(C)C(=O)Nc2ccc(C)c([N+](=O)[O-])c2)c1 (centres undefined) | – | – | -70 | – | –
COc1cn(CC(=O)Nc2ccc(F)cc2)c(CN2CCCCC2)cc1=O | – | – | · | – | –
SMILES | D1 antagonist | D1 ag | DRD3 antagonist | DRD3 agonist | D1 potentiator
CC(=O)NS(=O)(=O)c1ccc(Nc2ccc([N+](=O)[O-])c3nonc23)cc1 | – | – | -54 | – | –
COc1ccc(C(=O)C2CCCN(Cc3c(C)[nH]c4ccccc34)C2)c(OC)c1 (centres undefined) | – | – | · | · | –
CC(=O)c1ccc(N2CCN(C(=S)Nc3cccc(Cl)c3)CC2)cc1 | -37 | – | – | – | –
CC(C)(C)OC(=O)Cc1nnc(-c2cc3ccccc3[nH]2)s1 | – | – | · | · | –
CC(CNC(=O)c1ccc2nc(CCc3ccccc3)oc2c1)c1ccccc1 (centres undefined) | – | – | · | – | –
COc1ccc(S(=O)(=O)N2CCOCC2)cc1NC(=O)COc1cccnc1[N+](=O)[O-] | – | – | -63 | – | –
CC(C)(C)OC(=O)C[C@@H]1C/C=C\C[C@H](CC(=O)N(CCO)Cc2ccccc2)C(=O)NC[C@@H](c2ccccc2)OC1=O | · | · | -96 | – | ·
CC(=O)c1c(C)oc2ccc(N(C(C)=O)S(=O)(=O)c3ccc(Br)cc3)cc12 | · | · | – | – | ·
CC(=O)c1ccccc1NC(=O)COC(=O)/C=C/c1ccc(OC(F)F)cc1 | – | – | – | – | –
CN(Cc1ccccc1)C(=O)c1[nH]cnc1C(=O)Nc1ccc(Br)cc1F | · | · | – | – | ·
Cn1c(=O)c2c(ncn2CC(O)CNc2ccc(Br)cc2)n(C)c1=O (centres undefined) | -31.8 | – | – | – | –
CCOC(=O)c1cnn(CCOC(=O)C(C)(C)C)c1NC(=O)C(C)(C)C | – | – | – | – | –
c1ccc(-c2nc3cccnc3nc2-c2ccccc2)cc1 | · | · | – | – | ·
CC(C)C[C@H]1CNC(=S)N1CC1CCN(CCC23CC4CC(CC(C4)C2)C3)CC1 | · | · | -72.3 | – | ·
Cc1cc([N+](=O)[O-])c2ccccc2c1NS(=O)(=O)c1ccccc1 | · | · | ? | – | ·
O=C1c2ccccc2C(c2nnnn2-c2ccc3c(c2)OCCO3)N1Cc1cccc(F)c1 (centres undefined) | · | · | – | – | ·
Cc1ccccc1CNC(=O)c1cc2ccccc2o1 | · | · | – | – | ·
COc1ccccc1NC(=S)NNC(=O)c1nn(C)c(C)c1Cl | -48.7 | – | -68.8 | – | –
Cc1ccc(C(=O)Nc2ccc(N3CCN(C)CC3)cc2)c(Cl)c1 | -33 | – | – | – | –
CCCc1n[nH]c2c1C(=O)CC(C)(C)C2 | – | – | – | – | 33
CCCn1c(SCC(N)=O)nnc1-c1ccco1 | -55 | – | – | – | –
C=CCOC(=O)C1=C[C@H](c2coc3ccccc3c2=O)C[C@H](OCc2ccc(CO)cc2)O1 | – | – | – | – | –
CCOC(=O)c1[nH]c(C)c(/C=N/O)c1C | -56 | – | – | – | –
CCc1nnc(NC(=O)c2ccc(S(=O)(=O)N(CCOC)CCOC)cc2)o1 | – | – | ? | – | –
CCOc1ccc(NC(=O)CCN2CCN(c3ccccc3F)CC2)cc1 | – | – | ? | – | –
SMILES | D1 antagonist | D1 ag | DRD3 antagonist | DRD3 agonist | D1 potentiator
c1ccc(-c2nnnn2-c2ccccc2)cc1 | – | – | – | – | –
CCN1CCN(c2ccc(NC(=O)c3ccc([N+](=O)[O-])o3)cc2Cl)CC1 | – | – | -72.0 | – | –
O=C(Oc1ccc(OC(=O)C2CCC2)cc1)C1CCC1 | -36 | – | – | – | –
CCC(C)S(=O)(=O)c1oc(-c2cccs2)nc1S(=O)(=O)c1ccccc1 (centres undefined) | – | – | · | – | –
O=c1oc2c(CN3CCCCCC3)c(O)ccc2cc1-c1nc2ccccc2[nH]1 | – | 241 | · | · | –
CCc1ccccc1OCC(=O)Nc1cccc(S(=O)(=O)N2CCCC2)c1 | -30.0 | – | – | – | –
